Data: PubChem BioAssay (Tox21)
Inconclusive results are not listed. Calls of active or inactive are those of the source. Unless noted, the call rests on the fitted dose curve; in most records, active means well fitted curve in the direction sought with a large enough effect in the repeat runs; inconclusive means weak or mixed curves; inactive means no such curve, though single readings can be large; an effect the other way counts as inactive or inconclusive.

Key:
[1] = qHTS assay for small molecules that induce genotoxicity in human embryonic kidney cells expressing luciferase-tagged ATAD5 (AID 651632); further: nearly all actives have a fitted effect of over 15% in size
How it was run: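 Quantitative HTS in HEK293T expressing luciferase-tagged ATAD5, whose levels rise upon DNA damage. Exposure ran 16 hr at 37C and 5% CO2, with luminescence read 30 min after Amplite addition at room temperature.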

[2] = qHTS assay for small molecules that induce genotoxicity in human embryonic kidney cells expressing luciferase-tagged ATAD5 - cell viability (AID 651634; calls by dose curve; further: nearly all actives have a fitted effect of over 25% in size)
How it was run: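 After 15.5 hr incubation with compound at 37C, 5% CO2, HEK293T ATAD5-luciferase cells received CellTiter-Fluor reagent; fluorescence intensity was quantified following 30 min at 37C.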

[3] = qHTS assay for small molecule disruptors of the mitochondrial membrane potential - cell viability (AID 720634; calls by dose curve;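 further: human HepG2 liver cancer cells; series mostly up to about 83 µM; nearly all actives have a fitted effect of over 20% in size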)
How it was run: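 ATP-based luminescent viability readout (CellTiter-Glo, 30 min, room temperature) in HepG2 cells multiplexed with the m-MPI membrane potential dye; compound exposure lasted 1 hr at 37 C.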

[4] = qHTS assay to test for compound auto fluorescence at 590 nm (red) in HepG2 cells (AID 720674)
How it was run: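 Fluorescence at 590 nm emission following 540 nm excitation was recorded from HepG2 wells one hour after compound transfer, with DMSO-only wells as vehicle and Rose Bengal sodium equivalency as the scale.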

[5] = qHTS assay to test for compound auto fluorescence at 535 nm (green) in HepG2 cells (AID 720675)
[6] = qHTS assay to test for compound auto fluorescence at 460 nm (blue) in HEK293 cells (AID 720678)
How it was run: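 HEK293, 2,000 cells/well, 10% dialyzed FBS; attach 4-5 hr 37C; pin compound or DMSO; o/n 37C/5% CO2; fluorescence 405/460 nm; triamterene-equivalent units.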

[7] = qHTS assay to test for compound auto fluorescence at 590 nm (red) in HEK293 cells (AID 720679)
How it was run: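 Intensity at 540nm excitation and 590nm emission is reported as Rose Bengal sodium-equivalent autofluorescence. Measurements followed overnight exposure (37C, 5% CO2) of HEK293 cells, 2,000 per well, to 23 nL compound.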

[8] = qHTS assay to test for compound auto fluorescence at 535 nm (green) in HEK293 cells (AID 720680)
[9] = qHTS assay to test for compound auto fluorescence at 460 nm (blue) in HEK293 cell free culture (AID 720681)
How it was run: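 Compounds were added to cell-free DMEM with 10% FBS and fluorescence read directly. The blue channel used 405 nm excitation and 460 nm emission, with triamterene as the reference fluorophore.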

[10] = qHTS assay to test for compound auto fluorescence at 535 nm (green) in HEK293 cell free culture (AID 720682)
How it was run: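 Cell-free medium (DMEM, 10% FBS) receives compound or DMSO by pintool. Plate read directly at Ex 485/Em 535 nm. Signal converted to fluorescein equivalency.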

[11] = qHTS assay to test for compound auto fluorescence at 590 nm (red) in HEK293 cell free culture (AID 720683)
How it was run: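 Cell-free wells of DMEM with 10% FBS received compound, and intrinsic fluorescence was read at excitation/emission 540/590 nm. Values expressed as equivalence to Rose Bengal sodium.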

[12] = qHTS assay to test for compound auto fluorescence at 590 nm (red) in HepG2 cell free culture (AID 720684)
How it was run: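 Auto fluorescence equivalency versus Rose Bengal sodium, red channel Ex/Em 540/590 nm; compounds in cell-free MEM/10% FBS; DMSO vehicle control.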

[13] = qHTS assay to test for compound auto fluorescence at 460 nm (blue) in HepG2 cell free culture (AID 720685)
How it was run: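 Cell-free plates of MEM plus 10% FBS received 23 nL compound or DMSO vehicle; blue-channel (405/460 nm) intensity scored against triamterene as reference fluorophore.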

[14] = qHTS assay to test for compound auto fluorescence at 535 nm (green) in HepG2 cell free culture (AID 720686)
[15] = qHTS assay to test for compound auto fluorescence at 460 nm (blue) in HepG2 cells (AID 720687)
How it was run: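 HepG2 cells in MEM with 10% FBS, attached overnight at 37 C, were exposed to compound or DMSO for 1 hr at 37 C, 5% CO2. Blue fluorescence was read at 405/460 nm, with triamterene as reference fluorophore.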

[16] = target: Glucocorticoid receptor (Homo sapiens) (UniProt P04150); experiment: qHTS assay to identify small molecule agonists of the glucocorticoid receptor (GR) signaling pathway (AID 720691; active means well fitted activation curve with a large enough effect in the signal ratio in the repeat runs, not every such curve was filed as active; the % refers to the signal ratio)
Sequence of Glucocorticoid receptor (Homo sapiens) (P04150 whole entry, looked up): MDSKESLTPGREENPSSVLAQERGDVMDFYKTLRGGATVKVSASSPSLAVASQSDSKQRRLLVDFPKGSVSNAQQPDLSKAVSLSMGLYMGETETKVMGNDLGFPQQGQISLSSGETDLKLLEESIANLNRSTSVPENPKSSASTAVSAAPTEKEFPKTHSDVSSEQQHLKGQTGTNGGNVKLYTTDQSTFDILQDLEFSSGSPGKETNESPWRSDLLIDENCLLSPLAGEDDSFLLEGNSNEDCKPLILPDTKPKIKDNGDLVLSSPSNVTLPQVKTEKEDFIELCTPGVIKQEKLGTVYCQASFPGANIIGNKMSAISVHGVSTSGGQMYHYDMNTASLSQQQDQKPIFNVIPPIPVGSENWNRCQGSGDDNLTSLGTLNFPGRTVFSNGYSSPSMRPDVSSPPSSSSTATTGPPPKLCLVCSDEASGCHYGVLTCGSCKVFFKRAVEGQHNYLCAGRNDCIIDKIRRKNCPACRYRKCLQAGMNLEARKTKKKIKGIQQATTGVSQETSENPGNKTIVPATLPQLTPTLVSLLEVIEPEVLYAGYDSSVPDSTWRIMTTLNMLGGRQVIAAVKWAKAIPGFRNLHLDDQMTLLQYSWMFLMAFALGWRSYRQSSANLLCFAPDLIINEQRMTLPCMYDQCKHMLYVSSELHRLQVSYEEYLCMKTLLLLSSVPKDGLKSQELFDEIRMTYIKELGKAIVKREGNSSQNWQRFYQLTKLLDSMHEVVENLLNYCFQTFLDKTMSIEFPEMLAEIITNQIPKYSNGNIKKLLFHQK
How it was run: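 Cells: GR-bla HeLa, endogenous GR with stably integrated GRE-beta-lactamase reporter. Treatment 18 h, 37 C, compounds delivered in DMSO. Detection via LiveBLAzer B/G FRET substrate, 2 h RT, fluorescence intensity.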

[17] = target: Glucocorticoid receptor (Homo sapiens) (UniProt P04150); experiment: qHTS assay to identify small molecule antagonists of the glucocorticoid receptor (GR) signaling pathway (AID 720692; active means well fitted inhibition curve with a large enough effect in the signal ratio in the repeat runs, not every such curve was filed as active; the % refers to the signal ratio)
How it was run: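 Quantitative HTS in antagonist format: HeLa cells expressing endogenous GR and a stably integrated GRE-bla reporter, stimulated with 5 nM dexamethasone (final) alongside test compounds for 18 h.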

[18] = qHTS assay for small molecule agonists of the p53 signaling pathway - cell viability (AID 651633; calls by dose curve;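 further: p53RE-bla HCT reporter cells with a stable beta-lactamase p53 reporter; series mostly up to about 83 µM; nearly all actives have a fitted effect of over 30% in size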)
How it was run: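 p53RE-bla cells were treated with compound for 16 hours at 37 C. Cytotoxicity was then measured as CellTiter-Glo luminescence after 30 min at room temperature.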

[19] = qHTS assay for small molecule disruptors of the mitochondrial membrane potential (AID 720635); further: potency means the concentration at half of the fitted maximal effect
How it was run: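 HepG2 cells exposed to compound 1 hr at 37C, then Mito-MPS dye 30 min. Ratio read of aggregate (540/590 nm) versus monomer (490/535 nm) fluorescence.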

Measured: Potency

CC(C)N(c1ccccc1)C(C)C
not listed: [18] | [19]
inactive: all other assays above

O=C1c2cccc3c2[C@H](CCC3)CN1[C@@H]1CN2CCC1CC2
not listed: [1] | [2] | [12] | [16]
inactive: all other assays above

N[C@@H](CCC(=O)N[C@@H](CS)C(=O)NCC(=O)O)C(=O)O
not listed: [1] | [6] | [7] | [12] | [14] | [16] | [17]
inactive: all other assays above

BrCc1cccc(Oc2ccccc2)c1
not listed: [7] | [10] | [17] | [19]
inactive: all other assays above

CCN(C)C(=O)Oc1cccc([C@H](C)N(C)C)c1
not listed: [7] | [19]
inactive: all other assays above

O=C(Nc1ccc(Cl)c(Cl)c1)C1CC1
active: [19] 11.9 µM
not listed: [3]
inactive: all other assays above

CCCCCCOc1ccccc1C(N)=O
active: [19] 6.68 µM
not listed: [1] | [17]
inactive: all other assays above
